Only some compounds are listed: those with a hit (about 19% of all), similar ones and a draw of the others.
HT1080 IDH1KD tx – HT-1080 IDH1 knockdown cell toxicity (counter line); 360,000 tested, 2% active; AID 686971; HT-1080 IDH1 knockdown viability, ATP luminescence, 48 h; Potency, µM (titrated, usually from 46.1 µM), without a hit: top-dose activity, negative = toxicity, usual class: cytotoxic;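 further: potency means the concentration at half of the fitted maximal effect; 0% = DMSO wells and -100% = cell-free medium wells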
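After a 2 h attachment period, IDH1KD HT-1080 cells took pin-transferred compound for 48 h at 37 °C; ATP-based luminescence after 10 min room-temperature reagent incubation reported viability.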
HT1080-NT tox – kills 2HG-producing HT-1080-NT fibrosarcoma cells. Potency, µM (top dose mostly 46.1 µM), for the others: at the top dose activity, negative = less viability, actives largely listed as cytotoxic. AID 686970. 360,000 tested, 1.6% active. HT-1080-NT fibrosarcoma viability, CellTiter-Glo ATP luminescence, 48 h;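 further: NT is the 2HG producing partner of a matched IDH1 knockdown line; potency means the concentration at half of the fitted maximal effect; 0% = DMSO-treated cells and -100% = media-only wells without cells; nearly all actives have a fitted effect of over 55% in size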
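HT-1080-NT; 750 cells/well; 5% FBS RPMI; 48 h compound, 37 degrees C; CellTiter-Glo luminescence; curve fitting and curve-class assignment.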
TDP1 cell noCPT – qHTS for Inhibitors of human tyrosyl-DNA phosphodiesterase 1 (TDP1): qHTS in cells in absence of CPT; DT40 Tdp1-/- hTDP1 cells, no CPT, ATP luminescence, 48 h; Potency, µM (series often up to 46.2 µM), for the others: at the top dose activity change, negative = growth inhibition, most hits filed as inhibitors; 420,000 tested, 15% active; AID 686978, 2013; further: potency means the concentration at half of the fitted maximal effect; nearly all actives have a fitted effect of over 55% in size
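Chicken DT40 Tdp1-/- cells stably complemented with human TDP1 were seeded at 400 cells/well with DMSO in place of 20 nM camptothecin. After compound pinning, cells grew at least 48 hr at 37 °C; viability read by CellTiter-Glo luminescence.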
IL-1B inflam inh – blocks inflammasome-driven IL-1 beta release. THP-1 LPS/ATP IL-1B secretion, AlphaLISA, 16 h; hits give low values. activity change, % at 57.5 µM. 360,000 tested, 4.7% active. AID 743279; in the data active means activity change below about -50%; inconclusive means mostly about -30% to -49%
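THP-1 cells pretreated 1 hr with compounds (up to 57.5 uM final), then stimulated with LPS (250 ng/mL final) plus ATP (1.25 mM final); secreted IL-1B measured by AlphaLISA after 16 hr, decreased signal indicating inhibition.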
DT40 TDP1 CPT – growth inhibition of DT40 Tdp1-/-;hTDP1 cells with camptothecin (screen for TDP1 inhibitors); chicken DT40 Tdp1-/-;hTDP1 cells + 20 nM CPT, ATP luminescence, 48 h; Potency, µM (series often up to 46.2 µM), for the others: top-dose activity change, negative = growth inhibition, most hits filed as inhibitors; 420,000 tested, 12% active; AID 686979; further: potency means the concentration at half of the fitted maximal effect; nearly all actives have a fitted effect of over 55% in size
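Cell growth measured by CellTiter-Glo luminescence after a minimum 48 h, 37 C compound exposure with 20 nM CPT in Tdp1-knockout DT40 cells stably expressing hTDP1, seeded 400/well; qHTS titration format.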
ELG1 DNA repair – inhibitors of ELG1-dependent DNA repair in HEK293T cells | 330,000 tested, 2.3% active | HEK293T ELG1-luciferase reporter, luminescence, 16 h; DNA damage induced by 5-fluorouridine | Potency, µM (series often up to 46.1 µM), inactives show at the top dose activity change, negative = inhibition, most hits filed as inhibitors; further: potency means the concentration at half of the fitted maximal effect; nearly all actives have a fitted effect of over 55% in size
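In this reporter screen, reduction of luminescence relative to DMSO vehicle indicated activity. Compounds and 5-fluorouridine were added together to 2,000 cells per well, incubated for 16 hr at 37 °C, then developed with ONE-Glo.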
* hit, by the source's call; ? = inconclusive; nt = no result shown; [ ] = remark or other dose. Unless noted, the call rests on the fitted dose curve; in most records, active means well fitted curve in the direction sought with a large enough effect; inconclusive means small, poorly fitted or top-dose-only effect, or another doubt; inactive means no such curve, though single readings can be large; an effect the other way counts as inactive or inconclusive. Unless noted, on the % scale 0 is the no-effect control and ±100 the full control effect.

SMILES | HT1080 IDH1KD tx | HT1080-NT tox | TDP1 cell noCPT | IL-1B inflam inh | DT40 TDP1 CPT | ELG1 DNA repair
CCOP(=O)(OCC)C(NC(C)=O)C(Cl)(Cl)Cl (centres undefined) | 6% | 3% | -2% | 38 | -13% | 16%
CC(C)(C)c1ccccc1O | 9% | -14% | -1% | -10 | -7% | 7%
COc1cc(/C=C/c2nc3ccccc3c(=O)n2-c2ccccc2O)ccc1O | ? | ? | ? | -66* | ? | ?
O=C1CCCCC1CN1CCCCC1 (centres undefined) | nt | nt | -30% | nt | ? | nt
C[C@@]1(CO)[C@H](O)CC[C@@]2(C)[C@H]1CC[C@H]1C[C@@H]3C[C@@]12CC[C@]3(O)CO | nt | nt | 0.13µM* | nt | 0.1µM* | -7%
O=C(CSc1oc(-c2ccccc2)nc1S(=O)(=O)c1ccc(Cl)cc1)Nc1ccc(F)cc1 | nt | nt | ? | nt | 10µM* | nt
O=CN1CC2CC(C1)c1cccc(=O)n1C2 (centres undefined) | nt | nt | -5% | nt | 2% | nt
O=c1c2ccccc2nc(/C=C/c2ccccc2)n1-c1ccccc1O | -28% | -23% | 23µM* | nt | -11% | ?
CCOc1ccc(S(=O)(=O)N(CC(=O)NCc2ccccc2OC)c2ccccc2)cc1 | nt | nt | 16µM* | nt | 15µM* | nt
CCN(CC)C1=NC(=[N+](CC)CC)c2ccccc21 | 13µM* | ? | 0.41µM* | ? | 0.65µM* | -11%
Cc1ccc2c(Cl)cc(Cl)c(OCC(=O)N(C(C)C)C(C)C)c2n1 | -11% | -18% | 18µM* | 0 | 16µM* | 26µM*
COc1ccc(C2C3C=CC(C3)C2C(=O)O)cc1 (centres undefined) | -1% | 7% | -8% | 5 | -11% | nt
NCCc1ccc(OCc2ccccc2)c(OCc2ccccc2)c1 | ? | -25% | 12µM* | -82* | 16µM* | -19%
CCCCNS(=O)(=O)c1ccc(OCC(=O)N2CCN(Cc3ccc4c(c3)OCO4)CC2)cc1 | -1% | -8% | ? | -29 | 10µM* | -8%
COC(=O)C1=C(c2cc3ccccc3o2)C[C@@H]2CC[C@H]1N2C | -3% | 2% | -19% | 0 | -20% | 20%
O=P(O)(Oc1ccccc1)OC(c1ccccc1)C(F)(F)C(F)(F)F (centres undefined) | 0% | 12% | -13% | 32 | 4% | -2%
COc1ccc(-n2nnnc2C(C2CC2)N2CCC3(CC2)C(=O)NCN3c2ccccc2)cc1 (centres undefined) | 1% | 10% | ? | -18 | ? | nt
CN[C@H]1C[C@@H](N)[C@H](O)[C@@H](O[C@@H]2O[C@H](CO)[C@H](O)[C@@H]3OC4(O[C@H]23)O[C@H](C(N)CO)[C@H](O)[C@H](O)[C@H]4O)[C@@H]1O (some centres undefined) | nt | nt | -14% | nt | -5% | nt
COC(=O)C1=C(c2c(C)noc2C)C[C@@H]2CC[C@H]1N2C(=O)NCCCOC(C)C | 8% | 14% | 5% | 26 | 3% | 2%
Oc1ccccc1C1NCc2ccccc2-n2cccc21 (centres undefined) | ? | -36% | ? | ? | ? | -4%
N[C@@H](Cc1ccccc1)C(=O)N1C[C@H]2C[C@@H](C1)c1cccc(=O)n1C2 | 8% | -1% | 0% | 11 | -5% | ?
COc1ccc(-n2c(O)c(/C=C3\C=Nc4ccc(Br)cc43)c(=O)[nH]c2=O)c(OC)c1 | ? | -35% | ? | -96* | ? | ?
COCc1cc(OC(=O)N(C)C)nc(-c2ccccc2)n1 | 0% | 0% | -30% | 26 | 3% | 16%
c1ccc2c3c([nH]c2c1)C1(CCNCC1)NCC3 | -4% | -1% | -28% | -25 | ? | 17%
Cc1cnc(SCc2ccccn2)nc1C1CCCN(C(=O)c2cccc(-c3cccc(F)c3)c2)C1 (centres undefined) | nt | nt | 16µM* | nt | -7%[9.04 µM] | nt
SMILES | HT1080 IDH1KD tx | HT1080-NT tox | TDP1 cell noCPT | IL-1B inflam inh | DT40 TDP1 CPT | ELG1 DNA repair
Nc1ccccc1C(=O)OCC(=O)N1CCc2ccccc21 | 18% | 14% | -9% | -1 | -3% | ?
COC(=O)C1=C(c2ccc(OCc3ccccc3)cc2)C[C@@H]2CC[C@H]1N2C(=O)NCc1cccc(C(F)(F)F)c1 | -8% | 0% | 21µM* | 0 | 21µM* | ?
COC(=O)C1=C(c2c(C)noc2C)C[C@@H]2CC[C@H]1N2C(=O)N1CCc2cc(OC)c(OC)cc2C1 | 6% | 10% | ? | -3 | ? | -13%
Cc1cccc(OCCNc2ncccc2[N+](=O)[O-])c1 | 11% | 2% | ? | -6 | ? | nt
C[N+]1=Cc2cc3c(cc2CC1)OCO3 | nt | nt | -10% | nt | 5% | nt
COC(=O)C1=C(c2cc3ccccc3o2)C[C@@H]2CC[C@H]1N2C(=O)N1CCC(O)CC1 | -5% | 1% | 23µM* | 6 | ? | nt
C=CCN1C[C@H](C)N([C@@H](c2ccccc2)c2ccc(C(=O)N(CC)CC)cc2)C[C@H]1C | nt | nt | -13% | nt | 4% | nt
Cc1ccc(NP(=O)(Nc2ccc(C)cc2)Oc2ccccc2)cc1 | ? | -15% | ? | -71* | 5% | -20%
Nc1ccc(-c2ccc(N)cc2)cc1 | 17% | 11% | -16% | -15 | ? | nt
CC1CN1P(=O)(Oc1ccccc1)N1CC1C (centres undefined) | 6% | 8% | -11% | 16 | -29% | nt
CCCn1cc(S(=O)(=O)c2ccc(OC)cc2)c(=O)c2cc(F)c(N3CCCCCC3)cc21 | nt | nt | 23µM* | nt | ? | nt
Cc1cc(-c2ccccc2)cc(C)[n+]1Cc1ccccc1 | -26% | -1% | 1.6µM* | -2 | 1.5µM* | -13%

Bioassay records (PubChem BioAssay)
